{"source": "PubChem BioAssay AID651718", "about": "(The Scripps Research Institute Molecular Screening Center, 2012)", "note": "Among all 360,000 compounds or so, about 2,700 (0.75%) were called active. No stated cut-off is given here; in the data, active means inhibition above about 4.5%; inactive means the rest. The list comes from a sample in which actives are over-represented; it also holds similar structures and randomly drawn compounds."}
{"tested_on": "Methionine sulfoxide reductase A (Bos taurus)", "experiment": "bovine MsrA enzyme inhibitors, primary screen, biochemical, absorbance, HTS (AID 651718);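 further: 0% = vehicle wells with enzyme and 100% = reference inhibitor wells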", "conditions": "purified bovine MsrA, absorbance read-out; at 15.5 µM; hits give high values"}
{"smiles": "NS(=O)(=O)c1ccc2nc(NC(=O)CS(=O)(=O)c3ccc(F)cc3)sc2c1", "inhibition": "0.94% (inactive)"}
{"smiles": "Cc1cccc2cc(C#N)c(N3CCCC3)nc12", "inhibition": "7.71% (active)"}
{"smiles": "CC1(C)C/C(=N/Nc2ccc([N+](=O)[O-])cc2[N+](=O)[O-])C(C)(C)O1", "inhibition": "-0.53% (inactive)"}
{"smiles": "COC(=O)[C@H](CC(C)C)NS(=O)(=O)c1c(F)cccc1F", "inhibition": "1.4% (inactive)"}
{"smiles": "COCCNC(=S)N(CCc1c(C)[nH]c2ccc(C)cc12)Cc1cccnc1", "inhibition": "-1.51% (inactive)"}
{"smiles": "O=C(N[C@H](C(=O)N1CCC[C@H]1C(=O)NCCc1ccccc1Cl)c1ccccc1)c1ccccc1", "inhibition": "-1.55% (inactive)"}
{"smiles": "CCc1c(-c2ccccc2OC)ncn1CCc1ccccc1OC", "inhibition": "0.48% (inactive)"}
{"smiles": "CCC1S/C(=N/N=C/c2ccco2)NC1=O", "note": "(centres undefined)", "inhibition": "4.55% (active)"}
{"smiles": "Cc1nnsc1C(=O)N/N=C/c1cccc(C(F)(F)F)c1", "inhibition": "-1.17% (inactive)"}
{"smiles": "O=C1C=C(c2cccc(Cl)c2O)C[C@@H](c2ccc(F)cc2)C1", "inhibition": "-0.68% (inactive)"}
{"smiles": "COC(=O)C1=C(C(=O)OC)C2C=C(C(C)C)C1C(=O)C2(C)O", "note": "(centres undefined)", "inhibition": "0.16% (inactive)"}
{"smiles": "Cc1ccc(-c2ccc(/C=C(\\C#N)C(N)=S)o2)c([N+](=O)[O-])c1", "inhibition": "10.9% (active)"}
{"smiles": "CCOC(=O)C(C)n1cnc2scc(-c3ccc(C)c(C)c3)c2c1=O", "note": "(centres undefined)", "inhibition": "8.45% (active)"}
{"smiles": "CCOC(=O)C1=C(C(=O)OCC)C2N(Cc3ccc(C#N)cc3)c3ccccc3[C@@]23C[C@@H](C(=O)OC)N(S(=O)(=O)c2ccc(F)cc2)C3=N1", "note": "(some centres undefined)", "inhibition": "1.03% (inactive)"}
{"smiles": "Cc1nc2ccccc2n1C(=O)N1CCOCC1", "inhibition": "-0.3% (inactive)"}
{"smiles": "C=CCNC(=S)NNC(=O)c1ccc(Br)o1", "inhibition": "-0.22% (inactive)"}
{"smiles": "CCCCCCc1cc2cc(-c3nnc(-c4cccc(OC)c4)o3)c(=O)oc2cc1O", "inhibition": "-0.59% (inactive)"}
{"smiles": "COC(=O)C1=C(C)N(Cc2ccc(C(F)(F)F)cc2)C(=NCc2ccccc2)NC1c1ccccc1C(F)(F)F", "note": "(centres undefined)", "inhibition": "2.37% (inactive)"}
{"smiles": "CN1CCCCC(NC(=O)C(C)(C)C)C1=O", "note": "(centres undefined)", "inhibition": "0% (inactive)"}
{"smiles": "CC1=NNC(=O)C1CCC(=O)N/N=C\\c1ccc(Cl)c(Cl)c1", "note": "(centres undefined)", "inhibition": "0.26% (inactive)"}
{"smiles": "COc1ccc(S(=O)(=O)c2c[nH]c(=S)[nH]c2=O)cc1Cl", "inhibition": "5.55% (active)"}
{"smiles": "Cc1ccc(NC(=O)/C(=C\\c2ccccc2)NC(=O)c2ccco2)cc1", "inhibition": "1.7% (inactive)"}
{"smiles": "S=c1[nH]nc(-c2ccccc2)n1/N=C/c1c[nH]c2ccccc12", "inhibition": "5.73% (active)"}
{"smiles": "Cc1ccc(S(=O)(=O)N(C)c2ccc(OCC(=O)NC3=NCCS3)cc2)cc1", "inhibition": "-0.97% (inactive)"}
{"smiles": "C#CCN([C@@H](C)C(=O)OCC)S(=O)(=O)c1ccc(Br)cc1F", "inhibition": "-0.88% (inactive)"}
{"smiles": "O=C(O)c1ccc(N/N=C/c2ccc3ncccc3c2)cc1", "inhibition": "5.15% (active)"}
{"smiles": "N#Cc1ccc(OCCCN2CCC(C(O)(c3ccccc3)c3ccccc3)CC2)c(F)c1", "inhibition": "2.13% (inactive)"}
{"smiles": "OC(CCl)CCl", "inhibition": "-0.37% (inactive)"}
{"smiles": "Cc1ccc2nc(CN(C)C(=O)[C@@H](Cc3ccccc3)NC(=O)[C@H]3O[C@@H](n4ccc(=O)[nH]c4=O)[C@H](O)[C@@H]3O)[nH]c2c1", "inhibition": "0.5% (inactive)"}
{"smiles": "Nc1[nH]c(C(=O)c2ccc(Br)cc2)c(-c2ccc3c(c2)OCO3)c1C(=O)NCCc1c[nH]c2ccccc12", "inhibition": "1.06% (inactive)"}
{"smiles": "Cc1cccc(C(=O)NC2CCN(CC(=O)Nc3cccc(Cl)c3)CC2)c1", "inhibition": "-0.97% (inactive)"}
{"smiles": "COC(=O)c1cc2c(c3c4cc(F)ccc4n(S(=O)(=O)c4ccccc4)c13)C(=O)N(Cc1ccccc1OC)C2", "inhibition": "1.35% (inactive)"}
{"smiles": "O=C(COc1cc(Cl)c(Cl)cc1Cl)NCCc1ccccn1", "inhibition": "-0.1% (inactive)"}
{"smiles": "Cc1cc(C)nc(N2C(=O)CC(Cc3ccccc3)C2=O)n1", "note": "(centres undefined)", "inhibition": "-1.66% (inactive)"}
{"smiles": "CCOc1ccc(/C=N\\NC(=O)c2c(C)nc3cc(C)ccn23)cc1", "inhibition": "3.14% (inactive)"}
{"smiles": "Cc1[nH]c2ccccc2c1CC(=O)Nc1ccc(Nc2cccnc2)c(-c2cccc(Cl)c2)c1", "inhibition": "0.91% (inactive)"}
{"smiles": "CCCOC(=O)c1cc2ccccc2oc1=O", "inhibition": "13% (active)"}
{"smiles": "CC(C)CNc1cccc2c1S(=O)(=O)N[C@H](C)CO2", "inhibition": "0.24% (inactive)"}
{"smiles": "COc1ccc2[nH]c(C(=O)N/N=C/c3cc(OC)c(OC)c(OC)c3)cc2c1", "inhibition": "6.03% (active)"}
{"smiles": "Cc1cc(OC(=O)NCCc2ccc(F)cc2)ccc1F", "inhibition": "0.24% (inactive)"}
{"smiles": "COC(=O)C1=C(C)N(Cc2ccc(C(F)(F)F)cc2)C(=NCc2ccc(C(F)(F)F)cc2)NC1c1cccc(Cl)c1", "note": "(centres undefined)", "inhibition": "-2.13% (inactive)"}
{"smiles": "CC(C)(C)C(c1nc2ccccc2[nH]1)n1c(Cc2csc3ccccc23)nc2ccccc21", "note": "(centres undefined)", "inhibition": "-0.41% (inactive)"}
{"smiles": "Cc1ccc(S(=O)(=O)N(C)c2ccc(OCC(=O)OCc3ccc(C#N)cc3)cc2)cc1", "inhibition": "7.12% (active)"}
{"smiles": "O=C(CCNC(=O)c1ccccc1)NN=Cc1ccc(Br)o1", "inhibition": "0.9% (inactive)"}
{"smiles": "O=C(Cc1ccccn1)c1ccc(O)cc1O", "inhibition": "4.91% (active)"}
{"smiles": "CCCCn1c(N)c(N(CCOC)C(=O)COc2c(C)cccc2C)c(=O)[nH]c1=O", "inhibition": "0.79% (inactive)"}
{"smiles": "Cc1ccc(N2C(=O)CN=C2Nc2nc(C)cc(C)n2)cc1", "inhibition": "6.56% (active)"}
{"smiles": "Oc1c(C(c2ccco2)N2CCC3(CC2)OCCO3)sc2ncnn12", "note": "(centres undefined)", "inhibition": "1.08% (inactive)"}
{"smiles": "O=C(CNC(=O)C(c1ccccc1)c1ccccc1)N/N=C\\c1ccc2c(c1)OCO2", "inhibition": "1.12% (inactive)"}
{"smiles": "Cc1ccccc1-n1c(C)cc(/C=N/NC(=O)c2ccc(CN3CCOCC3)cc2)c1C", "inhibition": "1.71% (inactive)"}
{"smiles": "Nc1ccn([C@@H]2O[C@H](C(=O)N[C@H]3CCCCNC3=O)[C@@H](O)[C@H]2O)c(=O)n1", "inhibition": "-0.17% (inactive)"}
{"smiles": "CC(C)C[C@H]1CN([C@@H](Cc2ccccc2)CN2CCC[C@@H]2CN2C(=O)C(=O)NC[C@@H]2Cc2ccc(O)cc2)C(=O)C(=O)N1CCc1ccccc1", "inhibition": "-0.32% (inactive)"}
{"smiles": "O=C(Nc1ccc(C(=O)O)cc1)/C(=C\\c1ccccc1)NC(=O)c1ccc(Br)cc1", "inhibition": "-0.28% (inactive)"}
{"smiles": "CC(=O)C1=C(O)C(=O)N(c2ccc(Br)cc2)C1c1ccc([N+](=O)[O-])cc1", "note": "(centres undefined)", "inhibition": "3.13% (inactive)"}
{"smiles": "COc1ccc(/C=C2\\N=C3CCCN3C2=O)cc1", "inhibition": "4.73% (active)"}
{"smiles": "CNC(=S)N/N=C/c1ccc(N2CCOCC2)s1", "inhibition": "3.27% (inactive)"}
{"smiles": "O=C(NCc1ccccc1)[C@H]1CCCN1C(=O)[C@@H]1CCCN1C(=O)c1ccc(Cl)cc1Cl", "inhibition": "-0.17% (inactive)"}
{"smiles": "COc1ccccc1C(=O)N/C(=C/c1ccco1)C(=O)Nc1ccc(C(=O)O)cc1", "inhibition": "3.68% (inactive)"}
{"smiles": "CCOc1ccc(/C=C(/C#N)c2nnc(N3CCOCC3)n2-c2ccccc2)cc1OC", "inhibition": "6.28% (active)"}
{"smiles": "CCOC(=O)Cn1c2c(n(-c3ccc(F)cc3)c1=O)C=C(c1ccccc1)[C@@H](C)C(C(=O)N(C)C1CCCCC1)=C2", "inhibition": "-0.4% (inactive)"}
{"smiles": "Cc1c(-c2ccccc2)cn2c1-c1ccc(C)n1CC2", "inhibition": "2.59% (inactive)"}
{"smiles": "Cc1cccc(N2CCN(c3ccc(C(N)=O)cc3[N+](=O)[O-])CC2)c1C", "inhibition": "-0.25% (inactive)"}
{"smiles": "COC(=O)c1ccc(CN2C(=O)[C@]3(OCCC=C[C@H]3C)c3c(Br)cccc32)cc1", "inhibition": "1.8% (inactive)"}
{"smiles": "Cc1ccc(N2CCN(C3=NC(=O)/C(=C\\c4cccs4)S3)CC2)cc1", "inhibition": "5.14% (active)"}
{"smiles": "CCCCCCCCN1C(=O)[C@@H](CC(=O)NCCCC)C[C@@]2(C(=O)OC)C1=C[C@H](C(C)(C)C)O[C@@H]2C", "inhibition": "0.08% (inactive)"}
{"smiles": "Cc1cccc(C)c1NC(=O)C(Cl)C(=O)c1ccccc1", "note": "(centres undefined)", "inhibition": "-0.19% (inactive)"}
{"smiles": "Cc1nc(NC(=O)C(C)(C)C)sc1[N+](=O)[O-]", "inhibition": "0.16% (inactive)"}
{"smiles": "CC1(C(=O)NCc2ccccc2)CN(S(C)(=O)=O)CC(=O)N1CC(F)(F)F", "note": "(centres undefined)", "inhibition": "-0.74% (inactive)"}
{"smiles": "CCC(Cc1ccccc1)NS(=O)(=O)c1ccc2c(c1)NC(=O)CS2", "note": "(centres undefined)", "inhibition": "-0.21% (inactive)"}
{"smiles": "O=C(c1ccc(Cn2cc([N+](=O)[O-])cn2)o1)N1CCCC1", "inhibition": "0.09% (inactive)"}
{"smiles": "CCOC(=O)C(C)n1cnc2c(nnn2-c2ccc(F)cc2)c1=O", "note": "(centres undefined)", "inhibition": "-0.86% (inactive)"}
{"smiles": "O=S1(=O)c2c(cccc2N2CCCC2)O[C@H](COCc2ccccc2)CN1C1CC1", "inhibition": "0.28% (inactive)"}
{"smiles": "CCc1nnc(NS(=O)(=O)c2ccc(NC(=O)c3cccc(OC(F)(F)C(F)F)c3)cc2)s1", "inhibition": "-0.35% (inactive)"}
{"smiles": "Cc1occc1C(=O)N/N=C/c1ccc(-c2cccc([N+](=O)[O-])c2)o1", "inhibition": "4.99% (active)"}
{"smiles": "Cc1sc(NC(=O)C2=COCCO2)c(C#N)c1C", "inhibition": "0.89% (inactive)"}
{"smiles": "CC[C@H](C)[C@H]1CNC(=O)C(=O)N1CC1CCN(CCc2ccc(OC)c(OC)c2)CC1", "inhibition": "-0.53% (inactive)"}
{"smiles": "CN1C(=O)C2CC(O)C(SC3CC4C(=O)N(C)C(=O)C4CC3O)CC2C1=O", "note": "(centres undefined)", "inhibition": "-0.2% (inactive)"}
{"smiles": "CC(=O)N1N=C(c2ccccc2)OC1c1cccnc1", "note": "(centres undefined)", "inhibition": "0.4% (inactive)"}
{"smiles": "CSC1=NCCN1C(=O)c1ccc(S(=O)(=O)N2CCOCC2)cc1", "inhibition": "0.32% (inactive)"}
{"smiles": "CC(=O)Nc1ccc2nc(NC(=O)CS(=O)(=O)c3ccc(F)cc3)sc2c1", "inhibition": "1.73% (inactive)"}
{"smiles": "O=C(O)c1ccccc1NC(=S)NC(NC(=O)c1ccccc1[N+](=O)[O-])C(Cl)(Cl)Cl", "note": "(centres undefined)", "inhibition": "0.38% (inactive)"}
{"smiles": "Brc1cc(/C=N/n2cnnc2)oc1Br", "inhibition": "2.05% (inactive)"}
{"smiles": "Cc1ccc(Cl)cc1-c1ccc(/C=N/n2cnnc2)o1", "inhibition": "4.94% (active)"}
{"smiles": "CC(=O)Nc1ccc2c3c(ccc([N+](=O)[O-])c13)CC2", "inhibition": "0.76% (inactive)"}
{"smiles": "COC(=O)Cc1nnn2c1[C@H](C)[C@H](c1ccccc1Br)OCC2", "inhibition": "0.32% (inactive)"}
{"smiles": "CN1C(=O)CN2CCc3ccccc3C2c2cc(Cl)ccc21", "note": "(centres undefined)", "inhibition": "1.04% (inactive)"}
{"smiles": "O=C(/C=C/Sc1ncn[nH]1)c1ccc(Cl)cc1", "inhibition": "5.19% (active)"}
{"smiles": "COC(=O)c1sccc1N/N=C(\\C)c1ccc(F)c(Cl)c1", "inhibition": "-0.14% (inactive)"}
{"smiles": "CC(Oc1ccccc1[N+](=O)[O-])C(=O)N/N=C/c1ccoc1", "note": "(centres undefined)", "inhibition": "1.1% (inactive)"}
